Pf growth 48h = Primary qHTS for delayed death inhibitors of the malarial parasite plastid, 48 hour incubation. P. falciparum luciferase growth in erythrocytes, 48 h. 310,000 tested, 5.9% active. Potency, µM (series often up to 28.7 µM), for inactives: top-dose activity change, negative = inhibition, hits mostly inhibitors; also: potency is read from the fitted curve at half-maximal effect; % is scaled to controls: 0 for no effect and ±100 for the full control effect
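Luciferase-expressing P. falciparum in infected erythrocytes (2% hematocrit, 0.1% parasitemia final) in RPMI 1640/0.5% Albumax were exposed to compound for 48 hours at 37 C, 5% CO2; growth read as luminescence.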
Cycloheximide cs = Cycloheximide Counterscreen for Small Molecule Inhibitors of Shiga Toxin; 300,000 tested, 12% active; max response, %; cell reporter, cycloheximide protein synthesis inhibition counterscreen; in the data active = max response mostly above about 13%, no sharp cut-off; inactive = mostly below about 14%; also: read at 38.3 µM for the half of the compounds with a filed dose; 0% is about no effect
Pf growth 96h = Primary qHTS for delayed death inhibitors of the malarial parasite plastid, 96 hour incubation. AID 504834, 2011. 320,000 tested, 6.9% active. Potency, µM (top dose mostly 28.7 µM), without a hit: at the highest dose activity change, negative = inhibition, most hits filed as inhibitors. P. falciparum luciferase reporter growth, 96 h; also: potency is read from the fitted curve at half-maximal effect; % is scaled to controls: 0 for no effect and ±100 for the full control effect
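Delayed-death screen, second-generation endpoint: infected erythrocytes, 2% hematocrit, 0.05% parasitemia final; 96 hours at 37 C, 5% CO2; luciferase detection reagent; luminescence decrease equals reduced growth.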
HCMV antiviral = qHTS Assay for inhibitors of the human cytomegalovirus (HCMV) | HFF cells, HCMV-luciferase reporter, 72 h; stronger effect = lower value | activity change, negative = inhibition, % at 57.5 µM | 410,000 tested, 4.5% active; in the data active = activity change below about -60%; inconclusive = no clear call, values can overlap the other calls; inactive = above about -39%; also: % is scaled to controls: 0 for no effect and ±100 for the full control effect
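HFF cells seeded 16 h at 37C, treated with compounds, infected with luciferase-reporter HCMV at MOI 1 PFU/cell; luciferase read at 72 h post infection, normalized to buffer-only and Salinomycin controls.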
HCV inhibitor = qHTS Assay for Inhibitors of Hepatitis C Virus (HCV); Potency, µM (top dose mostly 41.8 µM), for the others: top-dose activity change, negative = inhibition, actives largely listed as inhibitors; Huh7.5.1 HCVcc-Cre infection, luciferase reporter, 44 h; AID 651820, 2012; 340,000 tested, 3.4% active; also: potency is read from the fitted curve at half-maximal effect; % is scaled to controls: 0 for no effect and ±100 for the full control effect
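Antiviral activity was scored by luciferase reporter output from cells infected with HCVcc-Cre (~0.5 moi) in presence of compound, 44 h infection period, cells seeded 1,000/well 4 h prior.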
Shiga toxin inh = A qHTS for Small Molecule Inhibitors of Shiga Toxin; Vero cells, Shiga toxin protein synthesis inhibition reporter; inhibition, % at 38.7 µM; 290,000 tested, 9.2% active; in the data active = inhibition mostly above about 28%, no sharp cut-off; inactive = mostly below about 43%; also: 0% is about no effect
Active calls of the source: *; ? = inconclusive; · = no result given; [ ] = dose if it differs, or a comment. Most compounds without a hit are left out; they make up all but 21% or so of the library. Unless noted, calls follow the shape of the dose curve; as a rule, active = well fitted inhibition curve with a large enough effect; inconclusive = small, poorly fitted or top-dose-only effect, or another doubt; inactive = no such curve, though single readings can be large or run the other way.

SMILES	Pf growth 48h	Cycloheximide cs	Pf growth 96h	HCMV antiviral	HCV inhibitor	Shiga toxin inh
O=[N+]([O-])c1cccc(/C=C/c2nc3ccc([N+](=O)[O-])cc3[nH]2)c1	2.94µM*	18.7*	2.33µM*	-28.9	?	40.6
O=C(CCc1nnc2ccc(NCc3ccco3)nn12)Nc1ccc(F)cc1	-3.4%	3.7	22.3%	21.2	1.2%	21.6
COC(=O)c1ccccc1S(=O)(=O)N1CCCC(c2nc3c(nnn3Cc3ccc(C)cc3)c(=O)[nH]2)C1 (centres undefined)	?	-2.5	?	-77.5*	16.7%	-7.0
COc1ccc(CCN2CN(S(=O)(=O)c3ccccc3)c3nc4ccccc4nc32)cc1	11.7µM*	1.5	10.4µM*	-31.6	-18.4%	-9.8
CCCCCC(=O)N1C[C@@H](n2cc(C3CC3)nn2)[C@H](O)C[C@@H]1c1ccccc1	·	·	·	2.8	·	·
Cn1c(CNC(=O)Nc2ccccc2)nnc1SCc1ccccc1	19.1%	-1.8	·	37.6	-15.5%	-2.5
O=C(Nc1ccc2ccccc2c1)c1cn(-c2ccccc2)nc1-c1cccs1	?	10.4	13.1µM*	-60.1*	?	32.5
CC(=O)N1N=C(c2cccs2)CC1c1ccc(Br)cc1 (centres undefined)	-2.3%[0.00184 µM]	31.7*	3.5%	42.3	-5.0%	32.5
Cc1ccc(CN2CCNC(=O)C2CC(=O)N(C)C(C2CC2)C2CC2)o1 (centres undefined)	31.3%	1.9	13.1µM*	79.3	10.3%	26.1
COc1ccc(NC(=O)Nc2cccnc2)cc1	117.6%	22.7*	?	-10.0	-3.6%	43.7*
S=C(NC1CCCCC1)N(CCc1nc2ccccc2[nH]1)C1CCCC1	?	-6.2	13.1µM*	?	-29.3%	17.6
O=C(NNC(=O)c1ncc(Cl)c(Cl)c1Cl)c1ccc(F)cc1	?	10.1	47.9%	·	8.0%	1.9
O=C(NC(=S)Nc1ccc(N2CCCCC2)cc1)c1cccs1	?	51.7*	?	?	-28.0%	78.7*
Nc1ccc(N(c2ccccc2)c2ccc(N)cc2)cc1	?	-3.8	-62.9%	?	10µM*	-13.6
COc1ccc2sc(C)nc2c1NC(C)=O	-8.7%	1.2	?	-16.7	-3.9%	-3.6
COc1ccccc1CCC(=O)OCC(=O)Nc1ccc(C(N)=O)cc1	13.0%	-1.5	15.0%	31.4	6.6%	35.7
O=C1C(=O)N(Cc2ccncc2)C(c2cccc(O)c2)/C1=C(\O)c1ccc2c(c1)OCCO2 (centres undefined)	49.8%	32.0*	73.2%	-24.3	8.1%	78.1*
CN(C)CCNC(=O)c1cccc(-c2cnc3c(NC=O)cc(-c4ccc(S(C)(=O)=O)cc4)cn23)c1	·	·	·	-65.8*	·	·
COc1ccc(N2CCN(C(=O)c3ccc(C(C)(C)C)cc3)CC2)cc1	·	-1.4	8.1%	-6.2	-13.1%	3.1
O=C(/C=C/c1ccncc1)c1ccc(NC(=O)c2ccccc2F)cc1	7.0%	-5.2	-29.8%	·	?	-12.8
COc1ccc(Nc2cc(C)nc(N)n2)cc1	?	20.3*	?	-8.4	-21.6%	36.6*
Cc1cccc(CCNC(=O)C2CCN(S(=O)(=O)c3cccc4cccnc34)CC2)c1	-3.5%	-9.8	36.9%	-32.2	?	-3.7
Cc1ccc(OCC(=O)N2CCN(c3nnc(-c4ccc(C)cc4)c4ccccc34)CC2)cc1	·	0.8	2.94µM*	-98.7*	8.91µM*	-11.3
Cc1onc(-c2ccccc2Cl)c1-c1nc(-c2ccccn2)no1	20.9%	2.5	21.7%	-27.5	-9.5%	-2.4
CCS(=O)(=O)C(=C1Nc2ccccc2N1)S(=O)(=O)CC	10.4%	-2.5	-9.6%	-97.7*	-13.8%	-1.9

Bioassay records as filed in PubChem BioAssay.
